Bioassay records: PubChem, National Center for Advancing Translational Sciences (NCATS)
This is one part of a sample in which hits are shown more often than they occur.
Shiga toxin inh = A qHTS for Small Molecule Inhibitors of Shiga Toxin; Vero cells, Shiga toxin protein synthesis inhibition reporter; inhibition, % at 38.7 µM; 290,000 tested, 9.2% active; in the data active means inhibition mostly above about 28%, no sharp cut-off; inactive means mostly below about 43%; further: 0% is about no effect
Cycloheximide cs = Cycloheximide Counterscreen for Small Molecule Inhibitors of Shiga Toxin; max response, %; 300,000 tested, 12% active; cell reporter, cycloheximide protein synthesis inhibition counterscreen; in the data active means max response mostly above about 13%, no sharp cut-off; inactive means mostly below about 14%; further: read at 38.3 µM for the half of the compounds with a filed dose; 0% is about no effect
AmpC inh detg = qHTS Inhibitors of AmpC Beta-Lactamase (assay with detergent) | AID 485294, 2010 | Potency, µM (series often up to 114 µM), without a hit: at the highest dose activity change, negative = inhibition, actives largely listed as inhibitors | 370,000 tested, 0.041% active | AmpC hydrolysis of nitrocefin, absorbance 480 nm, 0.01% Triton | P00811;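 further: potency means the concentration at half of the fitted maximal effect; 0% = no-compound wells and -100% = no-enzyme wells; nearly all actives have a fitted effect of over 25% in size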
Target sequence (P00811 whole entry, looked up): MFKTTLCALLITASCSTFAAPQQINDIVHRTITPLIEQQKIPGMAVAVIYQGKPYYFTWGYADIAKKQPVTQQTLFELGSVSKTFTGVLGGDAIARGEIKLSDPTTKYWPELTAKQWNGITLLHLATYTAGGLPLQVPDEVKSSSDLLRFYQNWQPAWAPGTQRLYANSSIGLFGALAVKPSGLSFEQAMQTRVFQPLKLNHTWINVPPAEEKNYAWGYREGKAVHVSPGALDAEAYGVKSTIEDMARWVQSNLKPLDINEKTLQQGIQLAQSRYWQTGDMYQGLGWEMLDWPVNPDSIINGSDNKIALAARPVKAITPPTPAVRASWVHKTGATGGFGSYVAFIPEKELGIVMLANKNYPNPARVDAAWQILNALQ
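20 mM phosphate pH 7.0 + 0.01% (detergent screen) or 0.0001% Triton X-100; 5.3 nM AmpC reagent; cpd preinc 15 min RT; nitrocefin (800 uM stock) to start; A480 q20 s × 4 min; Activity was normalised to no-enzyme and no-compound control wells.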
NS1 inh = qHTS Assay for Inhibitors of Influenza NS1 Protein Function. Potency, µM (top dose mostly 46.1 µM), for the others: at the top dose activity, positive = more growth. 270,000 tested, 0.4% active; calls by dose curve; further: potency means the concentration at half of the fitted maximal effect; actives are rising curves; nearly all actives have a fitted effect of over 50% in size
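Read-out: OD600 growth recovery of NS1-expressing budding yeast. Cells grown overnight at 30C in -URA glucose medium, washed, resuspended and diluted 1:100 in 2% galactose assay medium, pH 6.0. Same strain lacking NS1 served as positive control.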
AmpC inh no detg = qHTS Inhibitors of AmpC Beta-Lactamase (assay without detergent) | AmpC nitrocefin hydrolysis, absorbance 480 nm, 0.0001% Triton | Potency, µM (highest dose often 57.1 µM), for the others: at the highest dose activity change, negative = inhibition, actives largely listed as inhibitors | 330,000 tested, 0.52% active | AID 485341, 2010;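 further: potency means the concentration at half of the fitted maximal effect; plate controls were no compound for no effect and no enzyme for full effect; nearly all actives have a fitted effect of over 20% in size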
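AmpC (5.3 nM in the dispensed reagent) in 20 mM phosphate pH 7.0 with 0.01% (detergent screen) or 0.0001% Triton X-100 was preincubated with compounds for 15 min at room temperature. Nitrocefin was then added from an 800 uM solution, and hydrolysis was followed at 480 nm.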
The depositor's hits bear a star; ! = a repeat was not active; [ ] = another dose, or the depositor's remark. Unless noted, the call rests on the fitted dose curve; in most records, active means well fitted curve in the direction sought with a large enough effect; inconclusive means small, poorly fitted or top-dose-only effect, or another doubt; inactive means no such curve, though single readings can be large; an effect the other way counts as inactive or inconclusive.

Results for O=C(Cn1nnnc1-c1ccccc1F)Nc1ccc(F)c(F)c1 ?
AmpC inh detg: 1.6%

How did O=C(NCc1ccco1)Nc1ccc([N+](=O)[O-])cc1 do in these assays?
Shiga toxin inh: 23.9; Cycloheximide cs: 25.7*!; AmpC inh detg: -13.9%; NS1 inh: -40.4%; AmpC inh no detg: -17.2%

Results for COc1ccc(-c2csc(N3N=C(C)C(C)C3=O)n2)cc1 (stereo not drawn) ?
Shiga toxin inh: 37.0; Cycloheximide cs: 15.2*; AmpC inh detg: 2.6%; AmpC inh no detg: -11.3%

Results for CCc1sc(C(=O)Nc2nc(-c3ccccn3)cs2)cc1C ?
AmpC inh no detg: -16.3%

How did COC(=O)c1ccc(C(=O)NC(=S)Nc2ccc3nc(SC)sc3c2)cc1 do in these assays?
Shiga toxin inh: 11.4; Cycloheximide cs: 10.6*; AmpC inh detg: 3.5%; NS1 inh: 2.1%; AmpC inh no detg: -5.0%

Results for CCc1ccc(CNC(=O)C2CCCN(S(=O)(=O)c3ccc4c(ccn4C)c3)C2)cc1 (stereo not drawn) ?
AmpC inh detg: -8.8%

Results for O=C(Nc1nnc(S(=O)(=O)N2CCOCC2)s1)c1ccccc1Cl ?
Shiga toxin inh: -1.1; Cycloheximide cs: -2.7; AmpC inh detg: -4.8%; NS1 inh: 9.1%; AmpC inh no detg: -25.5%

What do the screens show for `CCN(CC)CCOC(=O)c1ccc(NC(=O)CCn2c(=O)oc3ccccc32)cc1`?
AmpC inh detg: 3.1%

What do the screens show for `Cc1ccc(CNC(=O)/C=C/c2cccs2)cc1`?
Shiga toxin inh: 78.0*; Cycloheximide cs: 26.8*; AmpC inh detg: -10.6%; NS1 inh: -3.5%; AmpC inh no detg: -9.5%

Results for Nc1c2c(nc3sc4c(c13)CCCC4)CCCCC2 ?
Shiga toxin inh: 129.7*; Cycloheximide cs: 70.8*; AmpC inh detg: -0.9%; NS1 inh: -6.0%; AmpC inh no detg: 3.98µM*

What do the screens show for `O=C(O)CN1C(=O)/C(=C/c2ccc(-c3cccc(Cl)c3)o2)SC1=S`?
Shiga toxin inh: -5.5; Cycloheximide cs: -4.0

What do the screens show for `Cc1ccc2nc(NC(=O)C3CCN(S(=O)(=O)c4cc([N+](=O)[O-])ccc4Cl)CC3)sc2c1`?
Shiga toxin inh: active; Cycloheximide cs: 12.6*; AmpC inh detg: -5.3%; NS1 inh: inconclusive; AmpC inh no detg: inconclusive

Results for COc1ccccc1NC(=O)CSc1ccc(-c2ccccn2)nn1 ?
Shiga toxin inh: 18.8; Cycloheximide cs: 13.0*; AmpC inh detg: -10.0%; NS1 inh: -118.2%; AmpC inh no detg: -36.5%

How did Cc1cccc(C(c2sc3nc(-c4ccco4)nn3c2O)N2CCN(Cc3ccccc3)CC2)c1 (stereo not drawn) do in these assays?
AmpC inh detg: 11.7%

How did COc1ccc(C)cc1NC(=O)c1cn(C)c(=O)c2cc(OC)c(OC)cc12 do in these assays?
AmpC inh detg: -1.5%

What do the screens show for `CC1CCN(C(=O)CNC(=O)c2cccc(OC(F)F)c2)CC1`?
Shiga toxin inh: 48.8*; Cycloheximide cs: 18.3*; AmpC inh detg: -14.3%; AmpC inh no detg: -19.4%

What do the screens show for `CN(C)c1ccc(/C=C(\C#N)c2ccccc2)cc1`?
Shiga toxin inh: 63.1*; Cycloheximide cs: 57.3*; AmpC inh detg: 1.6%; NS1 inh: -10.4%; AmpC inh no detg: -37.3%

Results for [Cu].[NH-][C@H](CC(=O)O)C(=O)O.[NH-][C@H](CC(=O)O)C(=O)O ?
NS1 inh: -5.6%

What do the screens show for `C=CCNc1oc(/C=C/c2ccccc2)nc1C#N`?
Shiga toxin inh: 74.2*; Cycloheximide cs: 36.6*; AmpC inh detg: 2.7%; NS1 inh: -16.2%; AmpC inh no detg: -24.0%

Results for COC(=O)[C@@H]1c2cc3c(c(O)c2[C@@H](O)C[C@]1(C)O)C(=O)c1c(O)cc2c(c1C3=O)O[C@H]1O[C@@]2(C)[C@@H](O)[C@H](N(C)C)[C@H]1O ?
NS1 inh: -5.5%

Results for COc1ccc(-c2cc(C(F)(F)F)c(C#N)c(SCC(=O)O)n2)cc1OC ?
Shiga toxin inh: -15.3; Cycloheximide cs: 2.6; AmpC inh detg: 8.3%; NS1 inh: 1.3%; AmpC inh no detg: -14.6%

What do the screens show for `O=C(CCN1CCCC1=O)NC1CCCc2c1cnn2-c1ccc(F)cc1F` (stereo not drawn)?
Shiga toxin inh: 37.4; Cycloheximide cs: 14.8*; AmpC inh detg: -2.7%; NS1 inh: -6.6%; AmpC inh no detg: -5.6%

Results for COc1ccc(C2C(C#N)=C(N)Oc3cccc(O)c32)cc1 (stereo not drawn) ?
Cycloheximide cs: 1.1; AmpC inh detg: inconclusive; NS1 inh: -1.4%; AmpC inh no detg: -26.4%

What do the screens show for `O=C(c1cc(COc2ccc(F)c(F)c2)on1)N1CCN(C/C=C/c2ccccc2)CC1`?
Shiga toxin inh: 44.7*; Cycloheximide cs: 36.7*; AmpC inh detg: -15.5%; NS1 inh: -82.3%; AmpC inh no detg: 221.1%

What do the screens show for `COc1ccc(-c2cc(=O)c3c(O)cc(O)cc3o2)cc1O`?
Shiga toxin inh: 70.1*; Cycloheximide cs: 34.0*

Results for COC(=O)Cc1c(C)c2ccc(OC3CCCCC3=O)c(C)c2oc1=O (stereo not drawn) ?
Shiga toxin inh: 39.6; Cycloheximide cs: 16.3; AmpC inh detg: -1.7%; NS1 inh: -2.4%; AmpC inh no detg: -1.1%

How did Cc1ccnc(SCC(=O)c2cc3ccccc3o2)n1 do in these assays?
Shiga toxin inh: 24.7; Cycloheximide cs: 13.1*; AmpC inh detg: -5.1%; AmpC inh no detg: -20.5%

How did O=C(CCN1C(=O)C2C3C=CC(C3)C2C1=O)Nc1ccccc1 (stereo not drawn) do in these assays?
Shiga toxin inh: 4.4; Cycloheximide cs: -1.2; AmpC inh detg: -1.9%; NS1 inh: -2.3%; AmpC inh no detg: -2.9%

What do the screens show for `O=C(COC(=O)Cc1ccc(Cl)cc1)NCc1cccs1`?
AmpC inh no detg: -13.2%

How did COc1ccc(C(=O)NN/C(C)=C/C(=O)c2ccccc2)cc1 do in these assays?
Shiga toxin inh: 61.9; Cycloheximide cs: 11.2*; AmpC inh detg: -9.9%; NS1 inh: 12.4%; AmpC inh no detg: 0.2%

How did CCOc1ccc(NCCC(O)c2ccc(F)cc2)cc1 (stereo not drawn) do in these assays?
Shiga toxin inh: 21.7; Cycloheximide cs: 23.3*; AmpC inh detg: 1.0%; NS1 inh: 8.0%; AmpC inh no detg: 14.8%

How did O=C(OCc1cc(=O)n2c(n1)sc1ccccc12)c1ccc(O)cc1 do in these assays?
Shiga toxin inh: 26.8; Cycloheximide cs: 35.8*; AmpC inh detg: -9.7%; NS1 inh: 0.0%; AmpC inh no detg: -29.2%

How did O=C(O)c1ccccc1SCc1csc(-c2ccccc2)n1 do in these assays?
Shiga toxin inh: 38.1; Cycloheximide cs: 32.2*; AmpC inh detg: -0.2%; NS1 inh: 5.2%; AmpC inh no detg: -17.8%

How did C/C(=N\NC(=O)c1c(Cl)c(C)nn1C)c1ccc(NC(=O)c2ccncc2)cc1 do in these assays?
Shiga toxin inh: 26.2; Cycloheximide cs: 12.5*; AmpC inh detg: 3.0%; NS1 inh: -8.2%; AmpC inh no detg: 201.6%

Results for Cc1ccccc1NC(=O)CSc1nnc(-c2ccccc2)n1-c1ccccc1 ?
Shiga toxin inh: -14.4; Cycloheximide cs: 11.0; AmpC inh detg: 1.5%; NS1 inh: 24.0%; AmpC inh no detg: -0.6%

What do the screens show for `CC1=NN(c2ccccc2)C(=O)/C1=C\c1cc(C)n(-c2cccnc2)c1C`?
Shiga toxin inh: 14.9; Cycloheximide cs: 2.1; AmpC inh detg: 0.1%; NS1 inh: 2.0%; AmpC inh no detg: 29.9%

What do the screens show for `O=C1c2ccccc2C(O)(O)[C@@]1(O)[C@]1(O)C(=O)c2ccccc2C1(O)O`?
NS1 inh: -3.4%
